Compound activity as filed in PubChem.
TCR activator: activates T cell receptor signaling. primary human leukocytes, anti-CD3, IL-2 HTRF, 48 h. Potency, µM (highest dose often 9.22 µM), most hits filed as activators. 330,000 tested, under 10 active. AID 504894
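48 hr co-incubation of compounds, a-CD3 beads and primary human leukocytes; IL-2 quantified homogeneously by HTRF with anti-IL-2 K and d2 conjugates.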
Sfp inh: Sfp phosphopantetheinyl transferase inhibition; Biochemical Sfp PPTase activity, qHTS; hit rate 3.5% among 310,000; Q9F4F7; Potency, µM, usual class: inhibitors; AID 1490;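 note: the enzyme is Sfp with the accession as filed and its product quenches rhodamine fluorescence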
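After 15 min at room temperature with compound, 15 nM Sfp received 5 uM rhodamine-CoA plus 12.5 uM BHQ-2-ybbR (50 mM Hepes pH 7.6, 10 mM MgCl2). Rate came from the fluorescence difference over 30 min, ex 525/em 598 nm.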
uPA generation: inhibitors of cell surface uPA generation; cell surface uPA generation assay, qHTS; Potency, µM (top dose mostly 38.3 µM), most hits filed as inhibitors; hit rate 0.31% among 330,000; AID 540303; active = well fitted inhibition curve with a large enough effect; inconclusive = small, poorly fitted or top-dose-only effect; inactive = no such curve, though single readings can be large or run the other way; tested in mouse RAW 264.7 cells; note: nearly all actives have a fitted effect of over 55% in size
ClpP mod: qHTS Assay for Activators of ClpP; hit rate 1.9% among 340,000; purified B. subtilis ClpP, FRET peptide cleavage, 20 min; Potency, µM (doses to about 57.5 µM); active = well fitted falling curve with a large enough effect; inconclusive = small, poorly fitted or top-dose-only effect; inactive = no such curve, though single readings can be large or run the other way; note: the source files actives as falling curves though it sought activators and does not explain the sign; nearly all actives have a fitted effect of over 65% in size
Target sequence (P80244 whole entry, looked up): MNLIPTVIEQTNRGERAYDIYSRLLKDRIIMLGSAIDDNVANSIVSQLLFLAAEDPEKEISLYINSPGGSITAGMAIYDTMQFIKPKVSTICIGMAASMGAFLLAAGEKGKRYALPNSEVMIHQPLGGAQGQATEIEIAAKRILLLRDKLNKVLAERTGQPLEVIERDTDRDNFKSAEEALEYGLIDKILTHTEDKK
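ClpP 10 microg/mL final, pH 8 Tris/KCl buffer with BSA, glycerol, Tween-20; compound pinned in; FRET-FV substrate; RT 20 min; Ex320/Em430; ΔFRET vs ADEP 5.8 microM, DMSO, no enzyme.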
Each line names hits and unclear results; the compound was inactive in the other large screens; ! = a repeat was not active. A selection: hits, their analogues and other compounds. The true share with any hit is near 4.2%. Unless noted, calls come from the whole dose curve; as a rule, active = well fitted curve in the direction sought with a large enough effect; inconclusive = small, poorly fitted or top-dose-only effect, or another doubt; inactive = no such curve, though single readings can be large; an effect the other way counts as inactive or inconclusive.

CCN(C(=O)CSc1nc2cc(C(=O)OC)ccc2c(=O)n1Cc1ccco1)c1cccc(C)c1	ClpP mod 32µM
Cc1ccccc1CN1CCCN(CC(=O)Nc2ccc3c(c2)OCCO3)S1(=O)=O	none (no result: TCR activator, Sfp inh, uPA generation)
COc1ccc(C)cc1NC(=O)C(=O)NCC1(c2ccccc2)CCCC1	none (no result: TCR activator, Sfp inh, uPA generation)
CCCOc1ncnc2c1[nH]c1ccc(OC)cc12	uPA generation 4.5µM, ClpP mod inconclusive
COc1cc(CN2CCN(Cc3ccc(SC)cc3)CC2)cc(OC)c1O	Sfp inh 56µM (no result: ClpP mod)
CC(=O)Nc1cccc(-c2csc(NCc3ccccc3)n2)c1	Sfp inh 40µM
COC(=O)c1ccsc1-n1cc(C#N)c(=O)n(C)c1=O	none
O=C(COc1ccc2ccc(=O)oc2c1)Nc1cccc(S(=O)(=O)N2CCCCC2)c1	ClpP mod 35.5µM (no result: Sfp inh)
COc1cc(-c2nc(-c3ccc(NC(=O)c4ccc5c(c4)OCO5)cc3)no2)cc(OC)c1OC	ClpP mod 20µM
CC(C)c1ccc(NC(=O)C2CCCCN2S(=O)(=O)c2ccccc2)cc1 (configuration not stated)	none (no result: TCR activator, Sfp inh)
COCCCNC1=C(C#N)C(=O)NC2(CCCC2)S1	none (no result: TCR activator, Sfp inh, uPA generation)
COc1cc(CNCCc2ccccc2)cc(Cl)c1OCc1ccccc1	Sfp inh 32µM (no result: ClpP mod)
COc1ccc(-c2nnc(SCCOc3ccccc3C)o2)cc1OC	none (no result: TCR activator, Sfp inh, uPA generation)
CCC(NC(=O)c1ccccc1O)c1ccccc1 (configuration not stated)	ClpP mod 32µM (no result: uPA generation)
O=C1C=CC2=C3c4cc(O)c(O)cc4CC3(O)COC2=C1O (configuration not stated)	Sfp inh 14µM
Cc1ccc2c(c1)COc1c3ccc(C(=O)N4CCCCC4)cc3nn1-2	none
CCC(=O)N(Cc1ccc(C)cc1)Cc1cc2cc3c(cc2[nH]c1=O)OCO3	ClpP mod 32µM (no result: uPA generation)
COC(=O)CSc1nc2ccccc2nc1SCC(=O)OC	Sfp inh 50.1µM
O=C(O)/C=C/C(=O)Nc1ccc(SC(F)(F)F)cc1	none
Cc1ccc(S(=O)(=O)c2c(Nc3ccc(C)c(C)c3)sc(C(=O)c3ccc4c(c3)OCO4)c2N)cc1	none (no result: TCR activator, Sfp inh, uPA generation)
Cc1ccc(-n2c(SCC(=O)c3c(N)n(C)c(=O)n(C)c3=O)nc3sc4c(c3c2=O)CCCC4)c(C)c1	Sfp inh 56µM
Cc1ccc2cc(CN(Cc3ccco3)Cc3nnnn3Cc3ccco3)c(=O)[nH]c2c1	none (no result: TCR activator, Sfp inh, uPA generation)
Brc1ccc(-c2cn3c(n2)CCc2ccc4cccnc4c2-3)cc1	Sfp inh inconclusive, ClpP mod 28.2µM
CCCC[n+]1c(C)sc2ccc(C)cc21	none
COc1ccccc1C(=O)NC(=O)CSc1nnnn1C	none (no result: Sfp inh)
CC(C)OC(=O)c1cc2c(ccn2C)n1CC(=O)N(Cc1ccccc1)c1ccc(F)cc1	ClpP mod 32µM
Cc1sc2ccccc2[n+]1CC(=O)c1ccccc1	Sfp inh inconclusive
CN1CCN(c2ccc(NC(=O)c3ccc(-c4ccc(Br)cc4)o3)cc2)CC1	Sfp inh inconclusive (no result: ClpP mod)
Nc1ccc2oc3ccccc3c2c1	ClpP mod 18µM
COc1ccc(OC)c(/C=C(/C#N)c2nc(-c3ccc(-c4ccccc4)cc3)cs2)c1	none (no result: TCR activator, Sfp inh, uPA generation)
CCNc1cc2n(c(=O)n1)CCc1cc(OC)c(OC)cc1-2	ClpP mod 28.2µM
CCCCCCOc1ccc(/C(C)=N/NC2=NCCN2)cc1	Sfp inh 56µM, uPA generation inconclusive
COC(=O)CCCC1=CC2=C(c3ccccc3)C(=O)C(C)(OC(=O)C3CCCC3)C(=O)C2=CN1CCc1c[nH]c2ccccc12 (configuration not stated)	Sfp inh inconclusive
Cc1cccc(OCCCOc2cccc3cccnc23)c1C	Sfp inh 79µM
O=C(COC(=O)c1ccccc1NCCO)NCC1CCCCC1	none (no result: Sfp inh)
S=C(c1ccc(Cl)cc1)N1CCN(Cc2ccccc2)CC1	none (no result: ClpP mod)
Cc1ccc(CN(C)C(=O)CCc2nc3sc4c(c3c(=O)[nH]2)CCCC4)o1	Sfp inh 50µM
Cn1c(-c2ccccc2)c(O)c(=O)c2ccccc21	none (no result: TCR activator, uPA generation, ClpP mod)
COc1ccc(-c2nc3c4ccccc4[nH]c(=O)n3n2)cc1	ClpP mod 32µM (no result: uPA generation)
Cc1ccc(-c2cc(N)n3nc(-c4ccc(C)cc4)cc3n2)cc1	ClpP mod 13µM!
COC(=O)c1ccc(C2CC(=O)NC3=C2C(=O)CCC3)cc1 (configuration not stated)	none
CCN1C(=O)C(CC(=O)Nc2ccc(OC)cc2)N(CCc2ccc(F)cc2)C1=S (configuration not stated)	ClpP mod 11µM
Cc1ccccc1N1C(=O)c2cccc3cccc(c23)C1=O	Sfp inh 50.1µM
O[C@@H](c1ccccc1)C1CCN(CCc2ccccc2)CC1	none (no result: TCR activator, uPA generation, ClpP mod)
